Experiments:
[1] = target: Sphingosine kinase 1 (Homo sapiens) (UniProt Q9NYA1); details: at 1 µM;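 further: mean SPHK1 inhibition value reported from the GSK PKIS kinase panel screen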
[2] = target: T1, Sphingosine kinase 2 (Homo sapiens) (UniProt Q9NRA0); details: at 0.1 µM
T1 sequence (whole entry): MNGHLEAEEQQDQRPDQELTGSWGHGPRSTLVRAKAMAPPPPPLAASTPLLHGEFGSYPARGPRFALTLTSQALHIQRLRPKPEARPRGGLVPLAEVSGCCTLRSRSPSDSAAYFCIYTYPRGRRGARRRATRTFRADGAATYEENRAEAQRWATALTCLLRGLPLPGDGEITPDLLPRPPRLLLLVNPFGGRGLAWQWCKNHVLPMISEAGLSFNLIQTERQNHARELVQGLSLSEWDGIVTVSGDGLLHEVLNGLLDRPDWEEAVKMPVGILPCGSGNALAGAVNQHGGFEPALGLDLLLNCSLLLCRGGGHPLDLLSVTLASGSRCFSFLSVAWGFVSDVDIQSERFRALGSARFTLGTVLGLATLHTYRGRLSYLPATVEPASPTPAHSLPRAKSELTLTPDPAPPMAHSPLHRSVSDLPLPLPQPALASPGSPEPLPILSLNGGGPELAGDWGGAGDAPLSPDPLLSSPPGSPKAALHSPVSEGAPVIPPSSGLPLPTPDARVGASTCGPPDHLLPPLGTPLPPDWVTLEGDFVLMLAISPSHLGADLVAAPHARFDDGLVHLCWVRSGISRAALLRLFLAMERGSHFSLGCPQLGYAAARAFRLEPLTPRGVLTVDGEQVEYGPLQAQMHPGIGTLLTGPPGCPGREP

[3] = target: T1, Sphingosine kinase 2 (Homo sapiens); details: at 1 µM
[4] = target: Casein kinase II subunit alpha (Homo sapiens) (UniProt P68400); details: at 0.1 µM
Sequence of Casein kinase II subunit alpha (Homo sapiens) (P68400 whole entry, looked up): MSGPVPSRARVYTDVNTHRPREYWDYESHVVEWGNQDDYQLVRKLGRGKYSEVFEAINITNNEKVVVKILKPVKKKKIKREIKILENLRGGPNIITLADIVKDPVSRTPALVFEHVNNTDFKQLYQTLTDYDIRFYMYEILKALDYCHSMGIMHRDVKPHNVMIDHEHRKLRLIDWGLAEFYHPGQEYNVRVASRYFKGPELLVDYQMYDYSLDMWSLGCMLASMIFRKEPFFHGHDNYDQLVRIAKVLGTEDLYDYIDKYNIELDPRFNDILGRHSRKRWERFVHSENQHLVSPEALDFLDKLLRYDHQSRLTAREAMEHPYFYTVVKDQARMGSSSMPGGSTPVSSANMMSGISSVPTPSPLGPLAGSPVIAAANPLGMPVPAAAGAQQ

[5] = target: Casein kinase II subunit alpha (Homo sapiens) (UniProt P68400); details: at 1 µM
[6] = target: T2, Inhibitor of nuclear factor kappa-B kinase subunit alpha (Homo sapiens) (UniProt O15111); details: at 0.1 µM
T2 sequence (whole entry): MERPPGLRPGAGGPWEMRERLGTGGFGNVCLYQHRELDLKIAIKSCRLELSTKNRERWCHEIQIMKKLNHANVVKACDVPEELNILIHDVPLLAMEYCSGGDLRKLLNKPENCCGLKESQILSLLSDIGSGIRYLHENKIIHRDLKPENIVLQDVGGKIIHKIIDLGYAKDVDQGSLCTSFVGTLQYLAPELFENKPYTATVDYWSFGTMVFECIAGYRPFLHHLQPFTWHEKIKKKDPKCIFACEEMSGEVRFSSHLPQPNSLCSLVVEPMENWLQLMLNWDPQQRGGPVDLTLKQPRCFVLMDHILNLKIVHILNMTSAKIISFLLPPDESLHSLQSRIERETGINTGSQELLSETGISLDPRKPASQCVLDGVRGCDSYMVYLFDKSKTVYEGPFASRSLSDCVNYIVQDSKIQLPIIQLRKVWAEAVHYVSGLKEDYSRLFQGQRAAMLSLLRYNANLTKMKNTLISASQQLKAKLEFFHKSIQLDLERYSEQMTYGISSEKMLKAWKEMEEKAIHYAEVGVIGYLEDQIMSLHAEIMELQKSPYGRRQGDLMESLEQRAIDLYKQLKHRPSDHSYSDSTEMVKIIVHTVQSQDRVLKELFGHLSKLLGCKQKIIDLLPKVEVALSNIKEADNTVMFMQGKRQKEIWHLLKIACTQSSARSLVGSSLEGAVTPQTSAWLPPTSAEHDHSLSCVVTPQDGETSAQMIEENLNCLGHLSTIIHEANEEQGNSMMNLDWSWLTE

[7] = target: T2, Inhibitor of nuclear factor kappa-B kinase subunit alpha (Homo sapiens); details: at 1 µM
[8] = target: T3, Inhibitor of nuclear factor kappa-B kinase subunit beta (Homo sapiens) (UniProt O14920); details: at 0.1 µM
T3 sequence (whole entry): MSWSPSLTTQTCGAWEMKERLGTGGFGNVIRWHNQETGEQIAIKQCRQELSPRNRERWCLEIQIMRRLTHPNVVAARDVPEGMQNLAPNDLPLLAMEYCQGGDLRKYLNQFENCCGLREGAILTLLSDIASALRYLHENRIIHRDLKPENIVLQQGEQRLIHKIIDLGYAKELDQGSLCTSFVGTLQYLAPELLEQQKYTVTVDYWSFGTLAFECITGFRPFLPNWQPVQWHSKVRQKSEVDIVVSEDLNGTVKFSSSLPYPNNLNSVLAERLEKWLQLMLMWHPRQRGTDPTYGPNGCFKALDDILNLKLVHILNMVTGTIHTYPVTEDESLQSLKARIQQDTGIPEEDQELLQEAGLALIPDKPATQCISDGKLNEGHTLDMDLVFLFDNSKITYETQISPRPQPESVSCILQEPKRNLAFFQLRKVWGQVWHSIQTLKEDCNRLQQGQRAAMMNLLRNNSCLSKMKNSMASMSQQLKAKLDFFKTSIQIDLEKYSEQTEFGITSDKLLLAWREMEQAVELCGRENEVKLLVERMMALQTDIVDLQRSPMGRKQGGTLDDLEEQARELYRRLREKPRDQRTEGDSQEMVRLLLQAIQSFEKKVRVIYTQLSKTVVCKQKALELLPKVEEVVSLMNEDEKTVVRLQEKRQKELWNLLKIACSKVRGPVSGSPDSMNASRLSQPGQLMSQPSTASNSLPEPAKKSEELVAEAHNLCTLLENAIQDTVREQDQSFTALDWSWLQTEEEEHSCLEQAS

[9] = target: T3, Inhibitor of nuclear factor kappa-B kinase subunit beta (Homo sapiens); details: at 1 µM
[10] = target: T4, Inhibitor of nuclear factor kappa-B kinase subunit epsilon (Homo sapiens) (UniProt Q14164); details: at 0.1 µM
T4 sequence (whole entry): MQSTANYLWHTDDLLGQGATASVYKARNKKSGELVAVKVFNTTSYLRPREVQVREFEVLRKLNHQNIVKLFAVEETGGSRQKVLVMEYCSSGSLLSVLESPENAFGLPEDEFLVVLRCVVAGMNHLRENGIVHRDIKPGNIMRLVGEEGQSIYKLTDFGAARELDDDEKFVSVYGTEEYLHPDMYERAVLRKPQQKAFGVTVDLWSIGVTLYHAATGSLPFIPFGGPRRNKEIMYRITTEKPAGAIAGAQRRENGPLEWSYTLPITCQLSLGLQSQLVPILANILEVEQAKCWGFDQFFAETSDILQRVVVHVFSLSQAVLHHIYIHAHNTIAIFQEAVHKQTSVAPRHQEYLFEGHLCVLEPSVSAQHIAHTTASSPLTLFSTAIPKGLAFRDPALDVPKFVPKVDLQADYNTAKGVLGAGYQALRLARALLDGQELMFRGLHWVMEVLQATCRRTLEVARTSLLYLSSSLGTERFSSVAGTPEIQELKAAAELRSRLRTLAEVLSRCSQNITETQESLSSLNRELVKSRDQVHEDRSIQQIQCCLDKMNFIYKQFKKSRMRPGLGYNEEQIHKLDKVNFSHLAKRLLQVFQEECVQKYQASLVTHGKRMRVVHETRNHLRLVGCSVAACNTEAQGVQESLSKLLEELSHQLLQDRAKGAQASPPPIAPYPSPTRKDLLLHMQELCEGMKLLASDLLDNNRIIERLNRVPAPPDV

[11] = target: T4, Inhibitor of nuclear factor kappa-B kinase subunit epsilon (Homo sapiens); details: at 1 µM
[12] = target: T5, Serine/threonine-protein kinase Nek1 (Homo sapiens) (UniProt Q96PY6); details: at 0.1 µM
T5 sequence (whole entry): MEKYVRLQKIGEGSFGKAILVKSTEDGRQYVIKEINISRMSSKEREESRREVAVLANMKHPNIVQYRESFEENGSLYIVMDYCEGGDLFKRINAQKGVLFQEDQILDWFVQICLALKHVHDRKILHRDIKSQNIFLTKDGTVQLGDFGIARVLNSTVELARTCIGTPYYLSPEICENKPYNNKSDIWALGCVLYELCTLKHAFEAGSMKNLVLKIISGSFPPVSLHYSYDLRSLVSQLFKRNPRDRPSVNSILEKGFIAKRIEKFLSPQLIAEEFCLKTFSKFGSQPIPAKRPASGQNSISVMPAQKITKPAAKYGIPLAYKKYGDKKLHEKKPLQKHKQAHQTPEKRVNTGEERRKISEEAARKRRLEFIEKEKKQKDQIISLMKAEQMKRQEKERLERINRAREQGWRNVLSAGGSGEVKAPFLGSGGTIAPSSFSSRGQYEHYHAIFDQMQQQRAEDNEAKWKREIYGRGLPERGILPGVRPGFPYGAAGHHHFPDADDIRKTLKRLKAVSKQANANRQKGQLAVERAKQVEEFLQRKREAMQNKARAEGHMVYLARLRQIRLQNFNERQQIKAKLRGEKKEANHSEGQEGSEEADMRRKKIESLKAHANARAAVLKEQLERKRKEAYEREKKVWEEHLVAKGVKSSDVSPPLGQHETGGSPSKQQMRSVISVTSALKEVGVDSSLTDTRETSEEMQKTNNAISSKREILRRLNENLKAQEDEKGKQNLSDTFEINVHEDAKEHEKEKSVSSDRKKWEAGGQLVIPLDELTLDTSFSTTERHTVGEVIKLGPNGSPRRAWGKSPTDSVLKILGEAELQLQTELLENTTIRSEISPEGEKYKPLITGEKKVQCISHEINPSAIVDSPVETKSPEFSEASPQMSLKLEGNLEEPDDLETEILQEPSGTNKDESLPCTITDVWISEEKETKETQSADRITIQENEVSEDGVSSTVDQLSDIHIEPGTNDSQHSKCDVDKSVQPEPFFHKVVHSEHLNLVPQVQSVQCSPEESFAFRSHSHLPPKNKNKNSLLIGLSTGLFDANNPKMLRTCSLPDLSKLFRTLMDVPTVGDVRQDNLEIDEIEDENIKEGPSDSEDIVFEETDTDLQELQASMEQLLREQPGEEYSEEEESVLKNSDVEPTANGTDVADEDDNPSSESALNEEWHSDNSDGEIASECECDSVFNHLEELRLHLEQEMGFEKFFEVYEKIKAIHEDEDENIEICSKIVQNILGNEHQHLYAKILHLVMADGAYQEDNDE

[13] = target: T5, Serine/threonine-protein kinase Nek1 (Homo sapiens); details: at 1 µM
[14] = target: T6, Serine/threonine-protein kinase Nek2 (Homo sapiens) (UniProt P51955); details: at 0.1 µM
T6 sequence (whole entry): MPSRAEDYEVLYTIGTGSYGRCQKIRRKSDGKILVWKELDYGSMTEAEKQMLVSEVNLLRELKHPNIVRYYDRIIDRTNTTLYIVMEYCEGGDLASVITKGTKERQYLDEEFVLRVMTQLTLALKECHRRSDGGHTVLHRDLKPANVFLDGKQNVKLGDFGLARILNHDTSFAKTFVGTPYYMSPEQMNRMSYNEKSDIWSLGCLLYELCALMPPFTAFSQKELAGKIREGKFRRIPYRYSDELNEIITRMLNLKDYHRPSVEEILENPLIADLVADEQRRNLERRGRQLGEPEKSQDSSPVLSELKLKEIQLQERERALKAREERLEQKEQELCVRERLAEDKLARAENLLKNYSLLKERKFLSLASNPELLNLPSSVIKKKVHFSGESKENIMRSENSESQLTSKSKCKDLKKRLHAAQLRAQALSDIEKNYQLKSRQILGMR

[15] = target: T6, Serine/threonine-protein kinase Nek2 (Homo sapiens); details: at 1 µM
[16] = target: Serine/threonine-protein kinase Nek6 (Homo sapiens) (UniProt Q9HC98); details: at 0.1 µM
Sequence of Serine/threonine-protein kinase Nek6 (Homo sapiens) (Q9HC98 whole entry): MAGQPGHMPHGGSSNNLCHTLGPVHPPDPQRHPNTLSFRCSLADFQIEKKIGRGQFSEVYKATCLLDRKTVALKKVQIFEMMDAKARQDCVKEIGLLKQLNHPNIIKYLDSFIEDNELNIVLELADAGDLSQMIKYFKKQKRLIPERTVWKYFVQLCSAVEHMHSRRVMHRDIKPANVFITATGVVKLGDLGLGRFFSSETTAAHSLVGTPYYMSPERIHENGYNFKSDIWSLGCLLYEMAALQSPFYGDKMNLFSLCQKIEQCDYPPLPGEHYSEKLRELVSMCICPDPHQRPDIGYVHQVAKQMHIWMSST

[17] = target: Serine/threonine-protein kinase Nek6 (Homo sapiens) (UniProt Q9HC98); details: at 1 µM
[18] = target: Serine/threonine-protein kinase Nek7 (Homo sapiens) (UniProt Q8TDX7); details: at 0.1 µM
Sequence of Serine/threonine-protein kinase Nek7 (Homo sapiens) (Q8TDX7 whole entry, looked up): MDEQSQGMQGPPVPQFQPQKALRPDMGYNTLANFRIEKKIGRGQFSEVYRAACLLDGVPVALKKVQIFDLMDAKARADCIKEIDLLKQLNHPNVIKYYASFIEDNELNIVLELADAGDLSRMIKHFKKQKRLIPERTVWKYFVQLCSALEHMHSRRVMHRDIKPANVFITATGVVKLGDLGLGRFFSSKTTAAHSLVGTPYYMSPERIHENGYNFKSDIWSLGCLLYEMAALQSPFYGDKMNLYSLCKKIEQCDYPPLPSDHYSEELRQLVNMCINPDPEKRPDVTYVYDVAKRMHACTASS

[19] = target: Serine/threonine-protein kinase Nek7 (Homo sapiens) (UniProt Q8TDX7); details: at 1 µM
[20] = target: T7, Serine/threonine-protein kinase Nek9 (Homo sapiens) (UniProt Q8TD19); details: at 0.1 µM;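 further: reported value is the mean percent inhibition of NEK9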
T7 sequence (whole entry): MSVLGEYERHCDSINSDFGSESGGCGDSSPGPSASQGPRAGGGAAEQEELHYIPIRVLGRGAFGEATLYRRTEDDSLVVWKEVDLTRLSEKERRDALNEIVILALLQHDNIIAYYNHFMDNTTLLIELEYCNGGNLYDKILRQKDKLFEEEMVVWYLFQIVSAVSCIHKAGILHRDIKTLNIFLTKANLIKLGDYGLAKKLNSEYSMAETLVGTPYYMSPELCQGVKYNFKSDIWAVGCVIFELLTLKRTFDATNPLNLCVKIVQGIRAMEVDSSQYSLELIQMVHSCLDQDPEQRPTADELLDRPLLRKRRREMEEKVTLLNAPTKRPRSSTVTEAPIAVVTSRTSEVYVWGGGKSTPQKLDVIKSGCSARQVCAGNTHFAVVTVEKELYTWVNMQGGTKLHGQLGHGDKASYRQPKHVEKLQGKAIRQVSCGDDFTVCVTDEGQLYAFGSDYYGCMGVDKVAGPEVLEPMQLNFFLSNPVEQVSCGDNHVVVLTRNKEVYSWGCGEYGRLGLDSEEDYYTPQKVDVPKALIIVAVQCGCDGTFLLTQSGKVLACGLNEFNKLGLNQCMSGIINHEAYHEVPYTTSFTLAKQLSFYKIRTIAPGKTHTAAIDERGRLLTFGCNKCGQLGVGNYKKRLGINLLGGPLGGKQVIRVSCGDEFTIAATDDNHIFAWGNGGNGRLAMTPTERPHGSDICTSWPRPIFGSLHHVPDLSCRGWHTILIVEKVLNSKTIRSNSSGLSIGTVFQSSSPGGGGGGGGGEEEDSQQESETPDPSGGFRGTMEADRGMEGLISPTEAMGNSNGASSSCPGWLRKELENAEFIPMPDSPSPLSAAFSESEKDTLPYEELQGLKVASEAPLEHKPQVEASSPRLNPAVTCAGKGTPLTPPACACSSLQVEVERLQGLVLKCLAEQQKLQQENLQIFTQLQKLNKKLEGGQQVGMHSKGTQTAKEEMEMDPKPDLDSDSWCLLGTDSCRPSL

Sequence of Sphingosine kinase 1 (Homo sapiens) (Q9NYA1 whole entry): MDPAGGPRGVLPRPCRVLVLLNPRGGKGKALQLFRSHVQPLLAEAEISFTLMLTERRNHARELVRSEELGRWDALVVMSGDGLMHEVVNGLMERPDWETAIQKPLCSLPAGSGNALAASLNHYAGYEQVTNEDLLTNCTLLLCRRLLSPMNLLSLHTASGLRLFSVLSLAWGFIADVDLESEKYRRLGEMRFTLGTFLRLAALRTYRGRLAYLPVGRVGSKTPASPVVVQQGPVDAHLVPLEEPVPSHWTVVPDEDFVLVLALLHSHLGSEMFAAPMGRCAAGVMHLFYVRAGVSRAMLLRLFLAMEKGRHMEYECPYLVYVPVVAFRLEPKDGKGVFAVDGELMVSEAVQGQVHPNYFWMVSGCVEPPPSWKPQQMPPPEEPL

Row | SMILES | inhibition [1] [%] | inhibition [2] [%] | inhibition [3] [%] | inhibition [4] [%] | inhibition [5] [%] | inhibition [6] [%] | inhibition [7] [%] | inhibition [8] [%] | inhibition [9] [%] | inhibition [10] [%] | inhibition [11] [%] | inhibition [12] [%] | inhibition [13] [%] | inhibition [14] [%] | inhibition [15] [%] | inhibition [16] [%] | inhibition [17] [%] | inhibition [18] [%] | inhibition [19] [%] | inhibition [20] [%]
1 | CCn1c(-c2nonc2N)nc2ccc(F)cc21 | 0.48 | 3.46 | -5.33 | 4.71 | 8.79 | 4 | 6.96 | 7.24 | 8.68 | 8.59 | 11 | 3.29 | 4.51 | 6.07 | 7.52 | 5.03 | 5.4 | 5.72 | 3.91 | 5.14
2 | Nc1nccc(-c2c(-c3ccc(F)cc3)nn3cc(C(F)(F)F)ccc23)n1 | 11.1 | -0.68 | 0 | 15.6 | 2.55 | -2.07 | -2.01 | 1.03 | 0.86 | 1.65 | 0.39 | -0.26 | -0.62 | 0 | 1.3 | 0.29 | -2.61 | -1.44 | 0.7 | 0.57

From ChEMBL document CHEMBL1961873, “Compounds: GSK PKIS; Assays: Nanosyn kinase panel” (2012)
